The panel holds about 83,000 compounds, 20% with a hit somewhere; the sample as a whole holds those more often.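 Plates (96-well) were seeded with cells, treated with compound at one concentration, and incubated for 48 hours before percent growth was determined.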 Values without a mark were called inactive. The source made the active and inactive calls. How the source made its calls: active means growth percent below 10; inactive means the rest.
How the values were obtained:
Assay in all cases: NCI-60 one-dose screen, 48 h (100 = growth as untreated, 0 = no growth, -100 = all killed)
Settings in all cases: 10 µM unless noted
[1] = test system: K-562 leukemia
[2] = test system: MALME-3M melanoma
[3] = test system: MDA-MB-231 breast
[4] = test system: RXF 393 renal
[5] = test system: SF-268 CNS
[6] = test system: SF-295 CNS
[7] = test system: SF-539 CNS
[8] = test system: UACC-257 melanoma
[9] = test system: M14 melanoma
[10] = test system: HCT-15 colon
[11] = test system: HT29 colon
[12] = test system: SNB-75 CNS
[13] = test system: SNB-19 CNS
[14] = test system: U251 CNS
[15] = test system: PC-3 prostate
[16] = test system: SK-MEL-5 melanoma
[17] = test system: UACC-62 melanoma
[18] = test system: LOX IMVI melanoma
[19] = test system: SK-MEL-28 melanoma
[20] = test system: SK-MEL-2 melanoma

| SMILES | growth [1] | growth [2] | growth [3] | growth [4] | growth [5] [%] | growth [6] | growth [7] [%] | growth [8] [%] | growth [9] | growth [10] [%] | growth [11] | growth [12] | growth [13] [%] | growth [14] | growth [15] | growth [16] [%] | growth [17] | growth [18] | growth [19] | growth [20] |
| --- | --- | --- | --- | --- | --- | --- | --- | --- | --- | --- | --- | --- | --- | --- | --- | --- | --- | --- | --- | --- |
| O=C(CSc1nc2sc3c(c2c(=O)n1-c1ccc(Cl)cc1)CCCC3)NNC(=O)Nc1cccc(C(F)(F)F)c1 | 13.1% | 29.8% | 59% | 81.7% | 40.8 | 6.43% (active) | 51.1 | 35.3 | 32.1% | 12.9 | 26.2% | 36.3% | 21.8 | 16.7% | 7.37% (active) | 35.4 | 17.3% | -17% (active) | 33.2% | -8.08% (active) |
| CN1CCN(Cc2ccc(NC(=O)c3cncc(C#Cc4cnc5[nH]ncc5c4)c3)cc2C(F)(F)F)CC1 | 3.87% (active) | -27.9% (active) | -23.8% (active) | -2.95% (active) | 37.7 | 35.4% | 13 | 40.5 | 8.74% (active) | 19.4 | 22.7% | 64% | 59.3 | 31.3% | 42.3% | 43.4 | 1.56% (active) | 2.34% (active) | 1.4% (active) | -49.6% (active) |
| CCOC(=O)c1c(Nc2ccccc2)nn2c(N)c(C#N)c(-c3ccc(Cl)cc3)nc12 | 69.1% | 85% | 69.9% | 64.6% | 61.1 | 26.8% | 64.3 | 95.8 | 81.2% | 76 | 73.1% | -11.2% (active) | 89.8 | 44.6% | 40.9% | 94.8 | 70% | 49.3% | 78.5% | 87% |
| N/C(=N\c1nc2c(Cl)cc(Cl)cc2s1)C(Cl)(Cl)Cl | 71.3% | 91.7% | 38.4% | 53.7% | 75.7 | 11.3% | 44.5 | 78.1 | 93.3% | 57.5 | 8.65% (active) | 7.23% (active) | 46.8 | 21% | 37.5% | 87 | 40.3% | 1.92% (active) | 54.9% | 80.5% |
| Cn1cc(-c2cc(N)n3nc(-c4cn(C)c5ccc(Cl)cc45)cc3n2)c2cc(Cl)ccc21 | 26.5% | 100% | 71.1% | 121% | 78.8 | 95.4% | 94.2 | 108 | 53.4% | 32.8 | -16.5% (active) | 83.2% | 99.4 | -4.82% (active) | 87.3% | 104 | 93.9% | 11.3% | 76.7% | 121% |
| N[C@@H](Cc1cn(-c2c3ccccc3nc3ccccc23)nn1)C(=O)O | 88% | 103% | 97.4% | 114% | 101 | 105% | 90.8 | 106 | 107% | 85.4 | 107% | 96.7% | 93.2 | 103% | 99.2% | 101 | 93.5% | 106% | 100% | 130% |
| Cc1ccc(/C=C/c2nn3c(-c4ccco4)nnc3s2)cc1C | 97.7% | 104% | 94.8% | 112% | 108 | 97% | 99 | 99.2 | 108% | 96 | 109% | 96.5% | 94.9 | 95.7% | 89.9% | 103 | 94.8% | 89.3% | 104% | 128% |
| O=C(CCCN1C(=O)/C(=C/c2ccccc2F)SC1=S)N1CCOCC1 | 59.7% | 72.5% | 73.4% | 83.7% | 95.6 | 103% | 92.7 | 83.6 | 77.6% | 74.3 | 99.2% | 79.3% | 101 | 86.1% | 105% | 97.1 | 81.5% | -63.6% (active) | 89.7% | 115% |

— PubChem BioAssay (NCI)
